In PubChem BioAssay (Tox21):
Inconclusive results are not listed. The source made the active and inactive calls. Unless noted, calls come from the whole dose curve; as a rule, active = well fitted curve in the direction sought with a large enough effect in the repeat runs; inconclusive = weak or mixed curves; inactive = no such curve, though single readings can be large; an effect the other way counts as inactive or inconclusive.

Tests used:
[1] = A CellTox Green Cytotoxicity Assay to monitor cytotoxicity in HepG2 cells - 32 hour (AID 1224883); note: nearly all actives have a fitted effect of over 50% in size
Method in brief: (§1)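 Real-time cytotoxicity: fluorescence of a cell-impermeant cyanine dye binding DNA of dead HepG2 cells, measured repeatedly (0–40 h) during compound exposure at 37 C. Cells seeded 600/well with reagent, dosed after 5 h.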

[2] = A CellTox Green Cytotoxicity Assay to monitor cytotoxicity in HEK293 cells - 8 hour (AID 1224884); note: nearly all actives have a fitted effect of over 35% in size
Method in brief: (§2)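 Fluorescence from a DNA-binding dye excluded by viable cells was measured repeatedly in the same HEK293 wells (600 cells/well) during continuous compound exposure at 37 C. Each assay gives one read point: 0, 8, 16, 24, 32 or 40 h.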

[3] = qHTS RealTime-Glo MT Cell Viability Assay in HepG2 cells - 16 hour (AID 1224885); note: nearly all actives have a fitted effect of over 50% in size
Method in brief: (§3)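 Cell number in HepG2 cultures estimated from NanoLuc luminescence generated by metabolic reduction of a prosubstrate by living cells. The homogeneous, nonlytic format allowed repeated reads at 0, 8, 16, 24, 32 and 40 h of compound exposure.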

[4] = qHTS RealTime-Glo MT Cell Viability Assay in HEK293 cells - 24 hour (AID 1224886); note: top concentration of the series differs between compounds; nearly all actives have a fitted effect of over 50% in size
Method in brief: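 Homogeneous bioluminescent viability format in HEK293 cells (600 cells/well). Following 5 h at 37 C/5% CO2, 23 nL compound was pintooled; the signal was measured repeatedly during 40 h incubation.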

[5] = qHTS RealTime-Glo MT Cell Viability Assay in HEK293 cells - 8 hour (AID 1224887); note: top concentration of the series differs between compounds; nearly all actives have a fitted effect of over 50% in size
Method in brief: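 Luminescence, which tracks viable cell number through reduction of the prosubstrate to a NanoLuc substrate, was read over continuous 37 C culture. Cells (600/well) were premixed with reagent and rested 5 h before 23 nL of compound in DMSO was pinned.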

[6] = qHTS RealTime-Glo MT Cell Viability Assay in HepG2 cells - 0 hour (AID 1224889); note: nearly all actives have a fitted effect of over 50% in size
Method in brief: as §3

[7] = A CellTox Green Cytotoxicity Assay to monitor cytotoxicity in HepG2 cells - 8 hour (AID 1224890); note: nearly all actives have a fitted effect of over 45% in size
Method in brief: as §1

[8] = qHTS assay to identify small molecule antagonists of the estrogen receptor alpha (ER-alpha) signaling pathway using the BG1 cell line in the presence of 0.1 nM 17-beta-estradiol - cell viability counter screen (AID 1259241); note: nearly all actives have a fitted effect of over 40% in size
Method in brief: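 Cytotoxicity counter-screen: live-cell protease activity measured by fluorescence (30 min reagent step) in the same wells. Cells were VM7Luc4E2 with endogenous ER-alpha and ERE-driven luciferase, treated 22 hr at 37C alongside 0.1 nM 17beta-estradiol final.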

[9] = qHTS assay to identify small molecule antagonists of the androgen receptor (AR) signaling pathway using the MDA cell line in the presence of 0.5 nM R1881 - cell viability counter screen (AID 1259242); note: nearly all actives have a fitted effect of over 45% in size
Method in brief: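 Live-cell protease activity was measured by CellTiter-Fluor fluorescence after 30 min. Before that, MDA-kb2 MMTV-luciferase cells had 16 hr at 37C without CO2, exposed to test compounds and 0.5 nM R1881 final.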

[10] = qHTS assay to identify small molecule HDAC inhibitors (AID 1259364); note: top concentration of the series differs between compounds; nearly all actives have a fitted effect of over 45% in size
Method in brief: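 Luminescence read after 30 min room-temperature HDAC-Glo incubation measures cellular class I/II HDAC activity. Compounds were applied for 2 hr at 37 C to HCT-116 wild-type cells seeded the day before.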

[11] = qHTS assay to identify small molecule HDAC inhibitors - cell viability counter screen (AID 1259365)
Method in brief: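 CellTiter-Glo luminescence (30 min, room temperature) reported viability after a 2 h compound exposure at 37 C. Cells: wild-type HCT-116, 1,500 per well, seeded the night before.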

[12] = qHTS assay to identify small molecule agonists of the sonic hedgehog signaling (Shh) pathway - cell viability counter screen (AID 1259366); note: nearly all actives have a fitted effect of over 50% in size
Method in brief: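 Cytotoxicity counter screen: CellTiter-Fluor reagent added after 23 h compound exposure, then 1 h at 37C and fluorescence read. Cells were 3T3 Gli1-Luc, seeded 2,000 per well and dosed 4 h post-plating.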

[13] = qHTS assay to identify small molecule antagonists of the sonic hedgehog signaling (Shh) pathway - cell viability counter screen (AID 1259367); note: nearly all actives have a fitted effect of over 55% in size
Method in brief: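 Fluorescence read-out (CellTiter-Fluor, 1 hr at 37C) taken after 23 hr compound treatment of 3T3 Gli1-Luc cells stimulated with conditioned medium. Cells were seeded at 2,000 per well and pre-incubated 4 hr.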

[14] = qHTS assay to identify small molecule agonists of the sonic hedgehog signaling (Shh) pathway (AID 1259368; calls by dose curve;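 note: NIH/3T3-derived 3T3Gli1-Luc cells carrying a stable Gli1-driven firefly luciferase reporter; series mostly up to about 92 µM; nearly all actives have a fitted effect of over 15% in size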)
Method in brief: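 Luminescence was read after 30 min at room temperature with luciferase reagent. Before that, 3T3Gli1-Luc cells (NIH/3T3 clone, stable Gli1-Luc reporter; 2,000/well) were exposed to compounds for 24 hr at 37C, 5% CO2, compounds being added 4 hr post-plating.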

[15] = target: Estrogen receptor beta (Homo sapiens) (UniProt Q92731); test: qHTS assay to identify small molecule agonists of the estrogen receptor beta (ER-beta) signaling pathway (AID 1259377; active = well fitted activation curve with a large enough effect in the signal ratio in the repeat runs, not every such curve was filed as active; the % refers to the signal ratio)
Method in brief: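 Ratiometric beta-lactamase FRET read-out came after 2 h substrate loading at room temperature. It followed 16 h compound treatment at 37C of GripTite HEK293T cells carrying a UAS-bla reporter, plated in 2% charcoal-stripped FBS medium.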

[16] = A CellTox Green Cytotoxicity Assay to monitor cytotoxicity in HEK293 cells - 16 hour (AID 1224888); note: nearly all actives have a fitted effect of over 35% in size
Method in brief: as §2

[17] = target: Estrogen receptor (Homo sapiens) (UniProt P03372); test: qHTS assay to identify small molecule antagonists of the estrogen receptor alpha (ER-alpha) signaling pathway using the BG1 cell line in the presence of 0.1 nM 17-beta-estradiol (AID 1259244); note: nearly all actives have a fitted effect of over 50% in size
Method in brief: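 Luciferase luminescence (ONE-Glo, 30 min at room temperature) was read after 22 hr at 37C exposure to compounds plus 17beta-estradiol at 0.1 nM final. Cells were VM7Luc4E2 with endogenous ER-alpha and an ERE-driven luciferase, pre-cultured 5 days in hormone-depleted medium.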

[18] = qHTS assay to identify small molecule antagonists of the sonic hedgehog signaling (Shh) pathway (AID 1259369; calls by dose curve; note: nearly all actives have a fitted effect of over 45% in size)
Method in brief: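 Antagonist mode: compound added to 3T3 Gli1-Luc cells followed by conditioned-medium stimulation, 24 h at 37 C, 5% CO2. Inhibition taken as loss of Gli1-driven luciferase luminescence.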

[19] = qHTS assay to identify small molecule phospholipidosis (PLD) inducers (AID 1259344; active = well fitted curve in the direction sought with a large enough effect; an effect the other way counts as inactive or inconclusive)
Method in brief: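 Read-out is LipidTOX Red fluorescence (ex 595/em 615) imaged in HepG2 cells after 24 h compound exposure at 37 C, with Hoechst nuclear counterstain (ex 352/em 461) allowing per-cell normalisation.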

[20] = target: Androgen receptor (Homo sapiens) (UniProt P10275); test: qHTS assay to identify small molecule antagonists of the androgen receptor (AR) signaling pathway using the MDA cell line in the presence of 0.5 nM R1881 (AID 1259243); note: nearly all actives have a fitted effect of over 50% in size
Method in brief: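 Luminescent reporter readout (ONE-Glo, 30 min, room temperature) after 16 hr co-treatment of MDA-kb2 cells with test compounds and 0.5 nM R1881 final, at 37C without CO2. The MMTV-driven luciferase responds to both AR and GR.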
% is set by controls: 0 for no effect and ±100 for the full control effect.

Chain of Estrogen receptor (Homo sapiens) (P03372 whole entry, looked up): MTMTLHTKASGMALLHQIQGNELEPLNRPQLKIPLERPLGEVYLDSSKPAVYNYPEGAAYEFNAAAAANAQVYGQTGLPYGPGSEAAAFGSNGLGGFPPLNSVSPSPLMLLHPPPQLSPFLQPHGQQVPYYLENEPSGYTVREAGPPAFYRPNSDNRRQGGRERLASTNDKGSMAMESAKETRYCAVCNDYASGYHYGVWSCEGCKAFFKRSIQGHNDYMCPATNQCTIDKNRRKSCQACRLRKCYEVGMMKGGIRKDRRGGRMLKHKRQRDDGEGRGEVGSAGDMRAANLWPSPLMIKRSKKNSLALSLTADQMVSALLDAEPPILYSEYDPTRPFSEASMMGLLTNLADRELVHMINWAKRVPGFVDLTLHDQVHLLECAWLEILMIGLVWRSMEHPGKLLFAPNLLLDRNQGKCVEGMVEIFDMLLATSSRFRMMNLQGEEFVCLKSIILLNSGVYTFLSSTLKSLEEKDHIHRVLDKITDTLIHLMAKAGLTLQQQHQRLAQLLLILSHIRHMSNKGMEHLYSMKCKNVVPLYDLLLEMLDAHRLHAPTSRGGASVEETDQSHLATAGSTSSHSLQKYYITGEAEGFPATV
Chain of Estrogen receptor beta (Homo sapiens) (Q92731 whole entry, looked up): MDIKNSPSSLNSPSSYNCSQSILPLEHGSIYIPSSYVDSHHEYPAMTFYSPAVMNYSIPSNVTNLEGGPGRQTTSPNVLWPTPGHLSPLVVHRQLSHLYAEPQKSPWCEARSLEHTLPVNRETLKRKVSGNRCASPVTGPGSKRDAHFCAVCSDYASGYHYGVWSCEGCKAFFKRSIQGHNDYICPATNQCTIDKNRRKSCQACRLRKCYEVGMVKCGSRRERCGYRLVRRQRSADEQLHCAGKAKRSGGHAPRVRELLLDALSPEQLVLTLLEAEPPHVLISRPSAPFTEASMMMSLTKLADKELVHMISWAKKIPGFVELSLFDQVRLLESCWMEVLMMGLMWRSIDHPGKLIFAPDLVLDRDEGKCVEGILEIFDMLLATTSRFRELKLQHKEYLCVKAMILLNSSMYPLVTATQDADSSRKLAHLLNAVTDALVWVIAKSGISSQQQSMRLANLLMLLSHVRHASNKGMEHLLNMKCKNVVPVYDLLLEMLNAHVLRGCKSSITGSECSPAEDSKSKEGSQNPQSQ
Chain of Androgen receptor (Homo sapiens) (P10275 whole entry, looked up): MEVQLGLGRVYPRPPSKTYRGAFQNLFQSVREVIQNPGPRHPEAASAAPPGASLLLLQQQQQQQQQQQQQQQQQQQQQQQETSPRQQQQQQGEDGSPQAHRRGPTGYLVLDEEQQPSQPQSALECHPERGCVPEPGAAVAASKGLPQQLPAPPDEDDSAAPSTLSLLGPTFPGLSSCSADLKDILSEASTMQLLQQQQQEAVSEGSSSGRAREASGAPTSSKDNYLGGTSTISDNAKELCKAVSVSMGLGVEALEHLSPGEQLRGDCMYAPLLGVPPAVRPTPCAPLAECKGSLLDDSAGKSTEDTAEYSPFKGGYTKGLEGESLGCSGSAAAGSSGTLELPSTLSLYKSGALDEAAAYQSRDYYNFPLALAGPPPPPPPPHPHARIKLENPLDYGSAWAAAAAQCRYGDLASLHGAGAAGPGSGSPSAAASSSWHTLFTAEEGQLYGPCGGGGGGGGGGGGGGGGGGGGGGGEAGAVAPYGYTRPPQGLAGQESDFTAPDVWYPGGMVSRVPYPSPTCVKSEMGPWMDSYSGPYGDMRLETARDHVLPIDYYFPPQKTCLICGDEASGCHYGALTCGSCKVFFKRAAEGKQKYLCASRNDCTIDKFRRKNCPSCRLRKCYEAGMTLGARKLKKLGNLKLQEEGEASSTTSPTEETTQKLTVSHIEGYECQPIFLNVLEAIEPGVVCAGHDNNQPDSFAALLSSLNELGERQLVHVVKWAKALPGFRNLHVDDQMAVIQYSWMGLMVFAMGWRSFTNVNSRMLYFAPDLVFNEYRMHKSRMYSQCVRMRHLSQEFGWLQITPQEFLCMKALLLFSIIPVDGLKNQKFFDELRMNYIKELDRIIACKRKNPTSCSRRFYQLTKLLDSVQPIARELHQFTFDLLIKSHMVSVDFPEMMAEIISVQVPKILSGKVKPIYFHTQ

O=S(=O)(O)CCN1CCN(CCO)CC1
inactive: Potency [1] | Potency [2] | outcome [3] | Potency [4] | Potency [5] | Potency [6] | outcome [7] | Potency [8] | outcome [9] | Potency [10] | outcome [11] | Potency [12] | Potency [13] | outcome [14] | Potency [15]

COP(=O)(OC)OC(c1ccc(Cl)cc1)P(=O)(OC)OC (centres undefined)
inactive: Potency [1] | Potency [2] | outcome [3] | Potency [4] | outcome [16] | Potency [6] | outcome [7] | Potency [8] | outcome [9] | Potency [17] | Potency [10] | outcome [11] | Potency [12] | Potency [13] | outcome [14]

CN(C)C(=O)CNC(=O)Cc1ccccc1
inactive: Potency [1] | Potency [2] | outcome [3] | Potency [4] | outcome [16] | Potency [6] | outcome [7] | Potency [8] | outcome [9] | Potency [17] | Potency [10] | outcome [11] | Potency [12] | Potency [13] | outcome [14] | Potency [18] | Potency [15]

FC(F)(F)c1ccccc1-n1ccnc1
inactive: Potency [1] | Potency [2] | outcome [3] | Potency [4] | outcome [16] | Potency [6] | outcome [7] | Potency [8] | outcome [9] | outcome [19] | Potency [10] | outcome [11] | Potency [12] | Potency [18]

CC(C)CC(C)CC(C)CC(C)COC(=O)c1ccccc1C(=O)OCC(C)CC(C)CC(C)CC(C)C (centres undefined)
inactive: Potency [1] | Potency [2] | outcome [3] | Potency [4] | outcome [16] | Potency [6] | outcome [7] | Potency [8] | outcome [9] | Potency [10] | outcome [11] | Potency [12] | Potency [13] | outcome [14]

CC(=O)Nc1ccc(S(=O)(=O)Cl)cc1
inactive: Potency [1] | Potency [2] | outcome [3] | Potency [4] | outcome [16] | Potency [6] | outcome [7] | Potency [8] | outcome [9] | Potency [10] | outcome [11] | Potency [12] | Potency [13] | outcome [14] | Potency [18] | Potency [15]

CN(CCOc1ccc(NS(C)(=O)=O)cc1)CCc1ccc(NS(C)(=O)=O)cc1
inactive: Potency [1] | Potency [2] | outcome [3] | Potency [4] | outcome [16] | Potency [6] | outcome [7] | Potency [8] | outcome [9] | Potency [17] | outcome [19] | Potency [10] | outcome [11] | Potency [12] | Potency [13] | outcome [14]

O=P(O)(O)OP(=O)(O)O
inactive: Potency [1] | Potency [2] | outcome [3] | Potency [4] | Potency [5] | Potency [6] | outcome [7] | outcome [9] | Potency [10] | outcome [11] | Potency [12] | Potency [13] | outcome [14] | Potency [18] | Potency [15]

O=C1c2ccccc2C(=O)C1c1ccccc1
inactive: Potency [1] | Potency [2] | outcome [3] | Potency [4] | Potency [5] | Potency [6] | outcome [7] | Potency [8] | outcome [9] | outcome [19] | Potency [10] | outcome [11] | Potency [12] | Potency [13] | outcome [14] | Potency [18]

CC(=O)Nc1ccc(S(=O)(=O)Nc2ccc([N+](=O)[O-])cc2)cc1
inactive: Potency [1] | Potency [2] | outcome [3] | Potency [4] | Potency [5] | Potency [6] | outcome [7] | outcome [9] | Potency [17] | Potency [10] | outcome [11]

CC(C)=O
inactive: Potency [1] | Potency [2] | outcome [3] | Potency [4] | outcome [16] | Potency [6] | outcome [7] | Potency [8] | outcome [9] | Potency [20] | Potency [17] | outcome [19] | Potency [10] | outcome [11] | Potency [12] | Potency [13] | outcome [14] | Potency [18] | Potency [15]

COC(=O)C1CC(=O)C(C(=O)OC)CC1=O (centres undefined)
inactive: cytotoxicity increase [1] -7.66% [at 6.97 µM] | cytotoxicity increase [2] 10.4% [at 6.97 µM] | activity change, negative = cytotoxic [3] -8.58% [at 6.97 µM] | activity change, negative = cytotoxicity [4] 0.682% [at 6.97 µM] | activity change, negative = cytotoxicity [5] 5.57% [at 6.97 µM] | activity change, negative = cytotoxicity [6] -20.4% [at 6.97 µM] | cytotoxicity increase [7] -5.53% [at 6.97 µM] | activity change, negative = cytotoxicity [8] 7.13% [at 8.39 µM] | viability change, negative = cytotoxic [9] 1.05% [at 8.39 µM] | activity change, negative = inhibition [10] -0.18% [at 8.39 µM] | activity change, negative = cytotoxicity [11] 0.106% [at 8.39 µM] | viability change, negative = cytotoxic [12] 11.2% [at 8.39 µM] | viability change, negative = cytotoxic [13] 1.71% [at 8.39 µM] | activity change, negative = inhibition [18] 0.93% [at 8.39 µM]

CC(CO)c1ccccc1 (centres undefined)
inactive: Potency [1] | Potency [2] | outcome [3] | Potency [4] | outcome [16] | Potency [6] | outcome [7] | Potency [8] | outcome [9] | Potency [20] | Potency [17] | Potency [10] | outcome [11] | Potency [12] | Potency [13] | outcome [14] | Potency [18]

CCCCNc1ccc(C(=O)OCCN(C)C)cc1
inactive: Potency [1] | Potency [2] | outcome [3] | Potency [4] | Potency [5] | Potency [6] | outcome [7] | Potency [8] | outcome [9] | outcome [19] | Potency [10] | outcome [11] | Potency [12] | outcome [14] | Potency [18]

CC1COc2ccccc2N1 (centres undefined)
inactive: Potency [1] | Potency [2] | outcome [3] | Potency [5] | outcome [16] | Potency [6] | outcome [7] | Potency [8] | Potency [10] | outcome [11] | Potency [12] | Potency [13] | outcome [14] | Potency [18]

N[C@@H](CCC(=O)N[C@@H](CS)C(=O)NCC(=O)O)C(=O)O
inactive: cytotoxicity increase [1] -10.1% [at 15.8 µM] | activity change, negative = cytotoxic [3] 2.53% [at 15.8 µM] | activity change, negative = cytotoxicity [4] 7.83% [at 15.8 µM] | activity change, negative = cytotoxicity [5] 10.5% [at 15.8 µM] | activity change [16] 0.448% [at 15.8 µM] | activity change, negative = cytotoxicity [6] 1.78% [at 15.8 µM] | cytotoxicity increase [7] -6.34% [at 15.8 µM] | activity change, negative = cytotoxicity [8] -2.09% [at 19 µM] | viability change, negative = cytotoxic [9] 1.98% [at 19 µM] | outcome [19] | activity change, negative = inhibition [10] -2.25% [at 19 µM] | activity change, negative = cytotoxicity [11] 2.26% [at 19 µM] | viability change, negative = cytotoxic [12] -6.52% [at 19 µM] | viability change, negative = cytotoxic [13] 0.577% [at 19 µM] | activity change [14] -0.793% [at 18.9 µM] | activity change, negative = inhibition [18] 20% [at 19 µM]
